We go through five compounds from PubChem BioAssay.

For one assay, the target named is Albumin (Bos taurus) (UniProt P02769). Put plainly: bovine serum albumin binders on microarray, profiling panel, artefact control for SMM control protein annotation, biochemical, small-molecule microarray, Alexa647 label, 635/667 nm fluorescence (AID 1118).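 Note: score merges 667 nm emission intensity and signal-to-noise per printed compound spot.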 The note with it: BSA-A647 binding, fluorescence 635 nm, higher = more signal.
Assay [1] in a line: small-molecule microarray binders of probe aXIP, primary screen, biochemical, NeuroSMM set, 635/667 nm fluorescence (AID 1119).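 Note: probe is the protein aXip251-270 applied at 1 µg/mL to compound-printed slides; binding of probe to printed compounds measured as 667 nm fluorescence plus signal to noise.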 The conditions noted are these: higher = more signal, called active from +8 up or from −8 down.
Assay [2] is described as follows: small-molecule binders of probe aNOTCH3, primary screen, biochemical, small-molecule microarray, 635/667 nm fluorescence (AID 1120).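 Note: probe is a biotin-tagged antibody raised against NOTCH3 rather than NOTCH3 protein; score merges spot fluorescence near 667 nm with spot signal to noise.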 The conditions noted are these: higher = more signal.
A short description of assay [3]: small-molecule binders of probe aNOTCH2, primary screen, biochemical, small-molecule microarray, 635/667 nm fluorescence (AID 1121).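 Note: score merges feature fluorescence read at 667 nm with its signal to noise.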 The note with it: higher = more signal.
The target in assay [4] is Carbonic anhydrase 2 (Homo sapiens) (UniProt P00918). The assay is described as follows: CAII small-molecule binders, profiling panel, biochemical, small-molecule microarray, Alexa647-labelled CAII (AID 1122). The note with it: CAII-A647 binding fluorescence, higher = more signal.
A short description of assay [5]: COS7 lysate on small-molecule microarray, probe aHis, 635 nm (AID 1123).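 Note: z-score combines 667nm fluorescence intensity with signal-to-noise per printed compound spot.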 The note with it: COS7 cell lysate, fluorescence, higher = more signal.
A short description of assay [6]: compound binding in COS7 lysate, probe aLAP1, primary screen, cell lysate, small-molecule microarray (AID 1124).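 Note: lysate comes from COS7 cells expressing LAP1 and is applied at 0.3 µg/mL; score merges spot fluorescence near 667 nm with signal-to-noise over triplicate slides.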 The conditions noted are these: probe aLAP1, fluorescence, higher = more signal.
The next assay deals with Sam68 (KHDRBS1). Put plainly: Sam68 small-molecule binders, primary screen, biochemical, small-molecule microarray, 635 nm fluorescence (AID 1125).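 Note: score merges 667 nm channel intensity with signal to noise over triplicate slides.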 The conditions noted are these: small-molecule microarray binding, higher = more signal.
In assay [7] the test system is Chordin-like protein 2 (CHRDL2). Put plainly: CHRDL2 small-molecule binders, primary screen, biochemical, small-molecule microarray, 635 nm fluorescence (AID 1126).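 Note: printed compound slides probed with Chrdl2 protein at 4 µg/mL for 1 h at 4 C; score merges 667 nm emission intensity with signal to noise over three replicate slides.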 The conditions noted are these: small-molecule microarray binding, fluorescence 635 nm; higher = more signal.
In assay [8] the target is Concanavalin-A (Canavalia ensiformis) (UniProt P02866). The assay is described as follows: ConA small-molecule binders, primary screen, artefact control for SMM control protein annotation, biochemical, small-molecule microarray, Alexa647 label, 635 nm (AID 1127).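 Note: z combines 667 nm emission intensity with signal-to-noise across three replicate slides.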 The note with it: ConA-A647 binding fluorescence, higher = more signal.
Assay [9] in a line: anti-His antibody binders, primary screen, artefact control for SMM control protein annotation, biochemical, small-molecule microarray, 635 nm fluorescence (AID 1128).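 Note: score merges feature fluorescence with signal-to-noise for each printed compound spot.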 The conditions noted are these: anti-His Alexa647 antibody binding, higher = more signal.
Assay [10] concerns Human papillomavirus type 1a E7 protein (residues 1-88). Put plainly: HPV1a E7 small-molecule binders, primary screen, biochemical, small-molecule microarray, residues 1-88, 635 nm (AID 1129). The conditions noted are these: small-molecule microarray binding, fluorescence 635 nm; higher = more signal.
Assay [11] has as its target Focal adhesion kinase 1 (Homo sapiens) (UniProt Q05397). The assay is described as follows: small-molecule microarray binders of FAK, primary screen, biochemical, 635/667 nm fluorescence, BSA, DTT (AID 1130).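 Note: composite of spot emission at 667 nm and signal to noise over triplicate slides.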 The note with it: PTK2 binding, 635 nm fluorescence, higher = more signal.
In assay [12] the test system is Fibrinogen (Alexa647-labelled). Put plainly: fibrinogen binders on compound microarrays, profiling panel, artefact control for SMM control-protein annotation, biochemical, small-molecule microarray, 635/667 nm fluorescence (AID 1131).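 Note: z-score merges 667 nm fluorescence with per-spot signal-to-noise over triplicate slides.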 The conditions noted are these: fibrinogen-A647 binding fluorescence, higher = more signal.
Assay [13] deals with Follistatin (Homo sapiens) (UniProt P19883). Put plainly: follistatin binders on small-molecule microarrays, primary screen, biochemical, small-molecule microarray, 635/667 nm fluorescence (AID 1132). The note with it: FST binding, 635 nm fluorescence, higher = more signal.
For assay [14], the target named is Fibroblast growth factor 2 (Homo sapiens) (UniProt P09038). The assay is described as follows: FGF2 binders on small-molecule microarrays, primary screen, biochemical, small-molecule microarray, 635/667 nm fluorescence (AID 1133). The conditions noted are these: small-molecule microarray binding, FGF2, fluorescence 635/667; higher = more signal.
Assay [15] is described as follows: mitochondrial membrane potential change in A549 cells, profiling panel, cell-based, JC-1 fluorescence, basal, 24 h, 100 nL (AID 1138).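 Note: A549 lung adenocarcinoma cells under basal conditions with no added stimulus; test concentration not given here.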 The note with it: higher = more signal.
For the next assay, the system named is Lefty1. The assay is described as follows: Lefty1 binders on small-molecule microarrays, primary screen, biochemical, small-molecule microarray, 635/667 nm fluorescence (AID 1139). The note with it: small-molecule microarray binding, fluorescence 635/667; higher = more signal.
Assay [16] concerns wheat germ agglutinin (Triticum aestivum), Alexa647-labelled. Put plainly: wheat germ agglutinin binders on compound microarrays, profiling panel, artefact control for SMM control-protein annotation, biochemical, small-molecule microarray, 635/667 nm fluorescence (AID 1140).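 Note: score merges 667 nm feature emission with signal to noise over triplicate slides.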 The conditions noted are these: WGA-A647 binding, 635 nm fluorescence, higher = more signal.
For assay [17], the target named is Luciferin 4-monooxygenase (Photinus pyralis) (UniProt P08659). Put plainly: firefly luciferase enzyme inhibitors, primary screen, biochemical, luminescence, purified enzyme, 2006 set (AID 1141).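 Note: cell-free assay with purified firefly luciferase at 100 ng per well in PBS; test concentration not given here.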 The conditions noted are these: SteadyGlo luminescence, 30 min, higher = more signal, called active from +8 up or from −8 down.

Calls of active or inactive are those of the source.

Chain of Focal adhesion kinase 1 (Homo sapiens) (Q05397 whole entry, looked up): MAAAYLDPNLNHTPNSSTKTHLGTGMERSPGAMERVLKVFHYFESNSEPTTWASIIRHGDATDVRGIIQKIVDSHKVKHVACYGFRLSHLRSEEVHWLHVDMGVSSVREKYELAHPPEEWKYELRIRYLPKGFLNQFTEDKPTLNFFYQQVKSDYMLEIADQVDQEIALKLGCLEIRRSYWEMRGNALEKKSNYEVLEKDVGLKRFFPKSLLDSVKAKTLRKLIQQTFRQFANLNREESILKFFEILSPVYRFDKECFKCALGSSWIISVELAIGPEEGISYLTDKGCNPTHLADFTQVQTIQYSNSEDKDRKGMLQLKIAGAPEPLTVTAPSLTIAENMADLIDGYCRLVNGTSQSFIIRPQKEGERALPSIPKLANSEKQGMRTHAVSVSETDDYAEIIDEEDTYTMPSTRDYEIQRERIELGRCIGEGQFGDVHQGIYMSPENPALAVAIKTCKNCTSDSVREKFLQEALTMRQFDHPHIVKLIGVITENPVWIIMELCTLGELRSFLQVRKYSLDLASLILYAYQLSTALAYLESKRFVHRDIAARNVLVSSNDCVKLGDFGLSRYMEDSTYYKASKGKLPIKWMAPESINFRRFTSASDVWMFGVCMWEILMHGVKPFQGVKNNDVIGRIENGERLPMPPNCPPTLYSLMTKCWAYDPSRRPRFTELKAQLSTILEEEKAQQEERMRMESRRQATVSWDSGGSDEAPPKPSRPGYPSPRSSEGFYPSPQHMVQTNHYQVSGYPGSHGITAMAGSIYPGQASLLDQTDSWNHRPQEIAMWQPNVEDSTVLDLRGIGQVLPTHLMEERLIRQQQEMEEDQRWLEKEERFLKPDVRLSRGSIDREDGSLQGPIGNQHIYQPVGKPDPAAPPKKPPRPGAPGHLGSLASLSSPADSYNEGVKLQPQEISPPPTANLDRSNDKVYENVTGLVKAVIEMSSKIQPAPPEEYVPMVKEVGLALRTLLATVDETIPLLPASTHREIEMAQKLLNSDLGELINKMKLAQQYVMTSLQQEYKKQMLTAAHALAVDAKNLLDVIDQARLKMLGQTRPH
Chain of Luciferin 4-monooxygenase (Photinus pyralis) (P08659 whole entry, looked up): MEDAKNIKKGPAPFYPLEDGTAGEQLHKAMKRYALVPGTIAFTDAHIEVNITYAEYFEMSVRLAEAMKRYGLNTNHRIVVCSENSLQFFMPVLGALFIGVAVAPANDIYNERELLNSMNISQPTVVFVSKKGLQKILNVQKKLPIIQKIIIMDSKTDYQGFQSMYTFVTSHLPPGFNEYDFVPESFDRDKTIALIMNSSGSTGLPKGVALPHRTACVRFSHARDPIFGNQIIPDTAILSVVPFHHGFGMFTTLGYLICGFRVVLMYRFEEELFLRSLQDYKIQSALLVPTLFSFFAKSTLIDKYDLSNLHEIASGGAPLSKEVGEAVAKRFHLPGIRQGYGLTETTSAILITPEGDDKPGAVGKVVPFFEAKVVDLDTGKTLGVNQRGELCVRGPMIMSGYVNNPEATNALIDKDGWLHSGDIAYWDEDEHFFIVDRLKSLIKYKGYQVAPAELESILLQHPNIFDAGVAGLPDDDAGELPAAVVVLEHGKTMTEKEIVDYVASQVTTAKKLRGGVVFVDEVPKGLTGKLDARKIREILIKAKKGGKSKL
Chain of Concanavalin-A (Canavalia ensiformis) (P02866 whole entry, looked up): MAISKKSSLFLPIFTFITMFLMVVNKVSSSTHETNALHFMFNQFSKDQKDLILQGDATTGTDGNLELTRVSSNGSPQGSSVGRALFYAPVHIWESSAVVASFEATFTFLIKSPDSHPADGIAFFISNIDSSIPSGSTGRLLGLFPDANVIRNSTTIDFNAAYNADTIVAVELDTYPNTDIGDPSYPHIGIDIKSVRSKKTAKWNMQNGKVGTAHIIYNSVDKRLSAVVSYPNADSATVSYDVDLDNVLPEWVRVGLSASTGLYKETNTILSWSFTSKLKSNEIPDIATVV
Chain of Albumin (Bos taurus) (P02769 whole entry, looked up): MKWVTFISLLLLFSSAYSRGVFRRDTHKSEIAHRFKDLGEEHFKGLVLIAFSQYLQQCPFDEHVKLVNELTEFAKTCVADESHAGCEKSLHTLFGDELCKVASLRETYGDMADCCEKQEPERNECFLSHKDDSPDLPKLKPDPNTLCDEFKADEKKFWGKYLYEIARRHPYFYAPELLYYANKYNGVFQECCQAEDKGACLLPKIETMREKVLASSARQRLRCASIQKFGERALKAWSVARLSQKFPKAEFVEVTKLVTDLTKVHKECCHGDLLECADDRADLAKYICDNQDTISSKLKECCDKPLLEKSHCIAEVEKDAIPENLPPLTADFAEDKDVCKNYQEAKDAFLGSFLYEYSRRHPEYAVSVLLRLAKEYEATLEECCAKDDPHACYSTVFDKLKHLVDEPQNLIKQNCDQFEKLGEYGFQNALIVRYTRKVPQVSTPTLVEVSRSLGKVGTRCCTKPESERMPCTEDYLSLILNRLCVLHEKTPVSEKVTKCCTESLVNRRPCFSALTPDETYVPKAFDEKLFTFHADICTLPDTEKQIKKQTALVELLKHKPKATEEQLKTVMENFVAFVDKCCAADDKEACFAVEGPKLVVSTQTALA
Chain of Follistatin (Homo sapiens) (P19883 whole entry, looked up): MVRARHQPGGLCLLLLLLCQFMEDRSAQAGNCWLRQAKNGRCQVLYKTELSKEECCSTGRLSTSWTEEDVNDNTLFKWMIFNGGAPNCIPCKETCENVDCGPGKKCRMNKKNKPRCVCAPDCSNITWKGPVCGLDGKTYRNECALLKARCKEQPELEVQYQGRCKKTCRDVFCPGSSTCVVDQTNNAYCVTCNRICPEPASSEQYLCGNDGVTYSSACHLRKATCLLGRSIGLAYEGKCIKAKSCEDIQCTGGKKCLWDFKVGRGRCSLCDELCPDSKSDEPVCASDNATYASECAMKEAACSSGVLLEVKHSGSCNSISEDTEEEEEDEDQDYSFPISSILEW
Chain of Fibroblast growth factor 2 (Homo sapiens) (P09038 whole entry, looked up): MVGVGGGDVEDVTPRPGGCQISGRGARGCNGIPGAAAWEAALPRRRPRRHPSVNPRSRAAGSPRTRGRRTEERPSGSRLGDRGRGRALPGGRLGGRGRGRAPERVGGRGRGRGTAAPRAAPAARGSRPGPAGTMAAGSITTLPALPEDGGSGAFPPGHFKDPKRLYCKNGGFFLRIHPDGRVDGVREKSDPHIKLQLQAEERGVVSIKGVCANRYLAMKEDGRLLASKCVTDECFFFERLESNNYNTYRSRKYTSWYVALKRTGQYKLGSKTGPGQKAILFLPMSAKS

Consider `O=C1C2=CC[C@H]3C(=O)N(C4CCCCC4)C(=O)[C@H]3[C@H]2[C@H](O)[C@@H]2O[C@H]12`, for which the composite z-score was 0.964 with Albumin (Bos taurus); -0.199 in assay [2]; -0.149 in [3]; 0.335 in [4]; -0.888 in [5]; -0.17 in assay [6]. Besides, the composite z-score in the assay with Sam68 (KHDRBS1) was -2.02; in [7], 0.0365; in assay [8], -0.21; in assay [9] it was -0.242; in assay [10] it was -0.958; in assay [11], -0.504. The composite z-score was 0.0555 in assay [12]; -0.864 in [13]; -0.682 in assay [14]; -0.455 in the assay on Lefty1; -0.685 in assay [16]. Further, the composite Z-score in [1] was -0.631 (inactive). Moreover, the figures for the z-score in assay [15] and in [17] were -1.65 and -0.389 (inactive), respectively.
In the case of `CC(C)CON=C1C[C@@H](O)[C@@H](O)[C@@H]2[C@@H]3C(=O)N(c4ccc(F)cc4F)C(=O)[C@@H]3CC[C@@H]12`, the composite z-score was 0.238 with Albumin (Bos taurus); -0.095 in [2]; -0.0896 in assay [3]; 0.0617 in assay [4]; -0.146 in [5]; 0.135 in [6]. The composite z-score in the assay with Sam68 (KHDRBS1) is 0.693; in assay [7], 0.243; in assay [8], 0.72; in assay [9], 0.663; in [10] it was 0.105; in assay [11] it was 0.156. Further, the composite z-score in [12] is 0.699; in assay [13], 0.585; in assay [14], 0.508; in the assay with Lefty1, 0.617; in assay [16], -0.0433. Moreover, the composite Z-score in assay [1] is -0.0578 (inactive). Further, the z-score in assay [15] was -0.99; in assay [17], 0.831 (inactive).
For the compound `CO[C@@H]1COC(=O)CC=C[C@H](C)[C@H](OC)COC(=O)[C@@H]2CCCN2C(=O)CC=C[C@H]1C`, the composite z-score with Albumin (Bos taurus) was -0.568; in assay [2] it was -0.116; in assay [3] it was -0.154; in assay [4], -0.623; in [5] it was -0.301; in assay [6] it was 0.569. Moreover, the composite z-score with Sam68 (KHDRBS1) was 0.442; in [7], 1.44; in assay [8], -0.371; in assay [9], -0.51; in assay [10], -0.838; in [11] it was -0.226. Further, the composite z-score in assay [12] was -2.24; in assay [13], 1.38; in assay [14], 1.69; in the assay with Lefty1, 1.45; in assay [16] it was -1.11. The composite Z-score in assay [1] is 0.598 (inactive). In addition, the z-score is -0.213 in [15] and -0.577 (inactive) in assay [17].
With `COc1ccc(COC(=O)NN=C2C[C@@H](O)[C@@H](O)[C@@H]3[C@@H]4C(=O)N(Cc5ccc6c(c5)OCO6)C(=O)[C@@H]4CC[C@H]23)cc1`, the composite z-score with Albumin (Bos taurus) was 0.252; in assay [2], 0.0534; in [3], -0.0523; in assay [4], -0.32; in assay [5] it was 0.352; in assay [6] it was -0.257. Besides, the composite z-score in the assay on Sam68 (KHDRBS1) was -0.319; in assay [7] it was -0.486; in assay [8] it was -1.15; in [9], -0.0397; in [10] it was -0.474; in [11] it was -0.126. Also, the composite z-score in assay [12] was -0.261; in assay [13] it was -1.12; in [14] it was -1.21; with Lefty1 it was -1.06; in assay [16], 0.801. Further, the composite Z-score in assay [1] was 0.0467 (inactive). The z-score was 0.419 in assay [15] and 0.506 (inactive) in assay [17].
Take `CC(C)[C@@H](OCc1ccccc1)[C@H](C)CON=C1[C@H]2CCn3c(=O)n(-c4ccccc4)c(=O)n3[C@H]2[C@H](O)[C@@H]2O[C@H]12`: the composite z-score is 0.667 with Albumin (Bos taurus); -0.0072 in [2]; -0.0527 in assay [3]; -0.0291 in assay [4]; 0.476 in assay [5]; -0.219 in [6]. Moreover, the composite z-score was 0.593 with Sam68 (KHDRBS1); 0.427 in [7]; -0.0949 in assay [8]; 2.57 in assay [9]; 0.246 in assay [10]; 0.0884 in assay [11]. The composite z-score in assay [12] was -0.0016; in assay [13], 0.759; in assay [14] it was 0.324; with Lefty1 it was 0.689; in assay [16] it was 0.192. In [1], the composite Z-score was 0.382 (inactive). Besides, the z-score in assay [15] is -0.139; in [17], 0.0981 (inactive).
